According to PubChem BioAssay AID1159580 (chemical genetic matrix, 2015):
Where “and” joins values, the source holds several entries; their conditions need not be identical. Identical values can stand only once. Out of some 5,500 compounds screened, about 2,000 (36%) were called active. About 18% were inconclusive and are not listed. Cut-off read from the data, not from the text of the source: active = normalized growth mostly below about 0.91 (no sharp cut-off); inconclusive = no clear call, values can overlap the other calls; inactive = mostly above about 0.92. This is one part of the list.

Assay: chemical genetic growth profiling, strain panel (AID 1159580);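 note: tested at 20 µM; growth read once vehicle control cultures reached saturation at 30 °C; 1 = growth at the plate median or of vehicle wells; lower values mean less growth of the strain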
Settings: S. cerevisiae deletion strains, growth OD

Measured: normalized growth

CN(C)CCCN1c2ccccc2CCc2ccc(Cl)cc21
0.876 (active) and 1 (inactive): locus YHR030C, strain SLT2, stronger effect = lower value
0.696 (active) and 0.99 (inactive): locus YJL095W, strain BCK1, stronger effect = lower value
inactive: locus YAL013W, strain DEP1, stronger effect = lower value 0.92 and 0.962 | locus YAL030W, strain snc1, stronger effect = lower value 1 | locus YAL040C, strain CLN3, stronger effect = lower value 1.02 | locus YBL061C, strain skt5, stronger effect = lower value 1.01 | locus YBR009C, strain hhf1, stronger effect = lower value 0.944 | locus YBR023C, strain chs3, stronger effect = lower value 1.01 | locus YBR171W, strain sec66, stronger effect = lower value 0.99 | locus YBR229C, strain ROT2, stronger effect = lower value 0.975 | locus YBR231C, strain swc5, stronger effect = lower value 1.01 | locus YBR279W, strain paf1, stronger effect = lower value 0.996 | locus YCL011C, strain gbp2, stronger effect = lower value 0.984 | locus YCL016C, strain dcc1, stronger effect = lower value 0.994 | locus YCL029C, strain bik1, stronger effect = lower value 1 | locus YCL061C, strain MRC1 (second series), stronger effect = lower value 0.999 | locus YCL061C, strain MRC1, stronger effect = lower value 1 | locus YCL069W, strain vba3, stronger effect = lower value 1 | locus YCR088W, strain abp1, stronger effect = lower value 1 | locus YDL005C, strain med2, stronger effect = lower value 1.03 | locus YDL040C, strain nat1, stronger effect = lower value 0.998 | locus YDL101C, strain DUN1, stronger effect = lower value 0.977 | locus YDL185W, strain tfp1, stronger effect = lower value 0.984 | locus YDL192W, strain arf1, stronger effect = lower value 0.933 | locus YDR001C, strain nth1, stronger effect = lower value 1.01 | locus YDR069C, strain doa4, stronger effect = lower value 0.919 | locus YDR101C, strain arx1, stronger effect = lower value 1 | locus YDR150W, strain NUM1, stronger effect = lower value 1.01 | locus YDR159W, strain sac3, stronger effect = lower value 1.04 | locus YDR195W, strain ref2 1.07 | locus YDR297W, strain sur2, stronger effect = lower value 1.01 | locus YDR318W, strain mcm21, stronger effect = lower value 0.978 | locus YDR334W, strain swr1, stronger effect = lower value 1.01 | locus YDR335W, strain msn5, stronger effect = lower value 1 | locus YDR392W, strain spt3, stronger effect = lower value 0.93 | locus YDR502C, strain sam2, stronger effect = lower value 0.963 | locus YEL003W, strain gim4, stronger effect = lower value 0.984 | locus YEL037C, strain rad23, stronger effect = lower value 1 | locus YEL061C, strain CIN8 (second series), stronger effect = lower value 1.01 | locus YEL061C, strain CIN8, stronger effect = lower value 0.99 | locus YER002W, strain NOP16, stronger effect = lower value 1.08 | locus YER015W, strain faa2, stronger effect = lower value 0.972 | locus YER016W, strain bim1, stronger effect = lower value 1 | locus YER110C, stronger effect = lower value 0.999 | locus YER111C, strain swi4, stronger effect = lower value 0.994 | locus YER155C, strain BEM2 (second series), stronger effect = lower value 1.01 | locus YER155C, strain BEM2, stronger effect = lower value 1 | locus YER167W, strain BCK2, stronger effect = lower value 0.952 | locus YGL078C, strain dbp3, stronger effect = lower value 0.989 | locus YGL086W, strain mad1, stronger effect = lower value 0.967 | locus YGL167C, strain pmr1, stronger effect = lower value 1 | locus YGL173C, strain kem1, stronger effect = lower value 0.967 | locus YGL227W, strain vid30, stronger effect = lower value 0.993 | locus YGL240W, strain doc1, stronger effect = lower value 1 | locus YGL248W, strain PDE1, stronger effect = lower value 0.917 | locus YGL253W, strain hxk2, stronger effect = lower value 0.971 | locus YHR013C, strain ard1, stronger effect = lower value 0.852 | locus YHR079C, strain IRE1 (second series), stronger effect = lower value 0.992 | locus YHR079C, strain IRE1, stronger effect = lower value 0.981 | locus YHR094C, strain hxt1, stronger effect = lower value 0.993 | locus YHR129C, strain ARP1, stronger effect = lower value 0.986 | locus YHR142W, strain chs7, stronger effect = lower value 0.977 | locus YHR200W, strain rpn10, stronger effect = lower value 0.998 | locus YIL073C, strain SPO22, stronger effect = lower value 0.79 | locus YIL125W, strain kgd1, stronger effect = lower value 0.993 | locus YIR030C, strain dcg1, stronger effect = lower value 0.995 | locus YJL092W, strain hpr5, stronger effect = lower value 1.01 | locus YJL095W, strain BCK1 (second series), stronger effect = lower value 0.997 | locus YJL115W, strain asf1, stronger effect = lower value 0.997 | locus YJL129C, strain trk1, stronger effect = lower value 1.02 | locus YJL134W, strain LCB3, stronger effect = lower value 0.991 | locus YJL154C, strain vps35, stronger effect = lower value 1 | locus YJL164C, strain tpk1, stronger effect = lower value 0.993 | locus YJL166W, strain qcr8, stronger effect = lower value 0.957 | locus YJL168C, strain set2, stronger effect = lower value 0.993 | locus YJL187C, strain SWE1 (second series), stronger effect = lower value 0.887 | locus YJL187C, strain SWE1, stronger effect = lower value 1 | locus YJR043C, strain POL32, stronger effect = lower value 1.01
active: locus YAL021C, strain ccr4, stronger effect = lower value 0.899 | locus YAL026C, strain drs2, stronger effect = lower value 0.77 | locus YBR021W, strain FUR4, stronger effect = lower value 0.561 | locus YDL035C, strain GPR1, stronger effect = lower value 0.824 | locus YDL074C, strain BRE1, stronger effect = lower value 0.674 | locus YDL134C, strain PPH21, stronger effect = lower value 0.812 | locus YDR137W, strain rgp1, stronger effect = lower value 1.21 [resistant] | locus YDR162C, strain NBP2, stronger effect = lower value 0.725 | locus YDR388W, stronger effect = lower value 0.825 | locus YFR010W, strain ubp6, stronger effect = lower value 0.882 | locus YGR135W, strain pre9, stronger effect = lower value 0.784 | locus YGR252W, strain gcn5, stronger effect = lower value 0.527 | locus YHR027C, strain rpn1, stronger effect = lower value 0.915 | locus YIL066C, strain RNR3, stronger effect = lower value 0.836
